Compounds with a hit are over-represented: about 0.45% of the library has one in this group of screens.
SRC2 inh = human SRC2 (NCOA2) inhibition; Q15596; HEK293 GAL4-SRC2 luciferase reporter, luminescence; inhibition, % at 9 µM; 0.17% of 370,000 active; AID 651957;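 active = inhibition above the mean inhibition of all tested compounds plus 3 SD, set per campaign, cut at about 52% in these data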;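 also: 0% = DMSO treated cells and 100% = cells given Gossypol at 36 µM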
Target sequence (Q15596 whole entry, looked up, the tested form may be a part): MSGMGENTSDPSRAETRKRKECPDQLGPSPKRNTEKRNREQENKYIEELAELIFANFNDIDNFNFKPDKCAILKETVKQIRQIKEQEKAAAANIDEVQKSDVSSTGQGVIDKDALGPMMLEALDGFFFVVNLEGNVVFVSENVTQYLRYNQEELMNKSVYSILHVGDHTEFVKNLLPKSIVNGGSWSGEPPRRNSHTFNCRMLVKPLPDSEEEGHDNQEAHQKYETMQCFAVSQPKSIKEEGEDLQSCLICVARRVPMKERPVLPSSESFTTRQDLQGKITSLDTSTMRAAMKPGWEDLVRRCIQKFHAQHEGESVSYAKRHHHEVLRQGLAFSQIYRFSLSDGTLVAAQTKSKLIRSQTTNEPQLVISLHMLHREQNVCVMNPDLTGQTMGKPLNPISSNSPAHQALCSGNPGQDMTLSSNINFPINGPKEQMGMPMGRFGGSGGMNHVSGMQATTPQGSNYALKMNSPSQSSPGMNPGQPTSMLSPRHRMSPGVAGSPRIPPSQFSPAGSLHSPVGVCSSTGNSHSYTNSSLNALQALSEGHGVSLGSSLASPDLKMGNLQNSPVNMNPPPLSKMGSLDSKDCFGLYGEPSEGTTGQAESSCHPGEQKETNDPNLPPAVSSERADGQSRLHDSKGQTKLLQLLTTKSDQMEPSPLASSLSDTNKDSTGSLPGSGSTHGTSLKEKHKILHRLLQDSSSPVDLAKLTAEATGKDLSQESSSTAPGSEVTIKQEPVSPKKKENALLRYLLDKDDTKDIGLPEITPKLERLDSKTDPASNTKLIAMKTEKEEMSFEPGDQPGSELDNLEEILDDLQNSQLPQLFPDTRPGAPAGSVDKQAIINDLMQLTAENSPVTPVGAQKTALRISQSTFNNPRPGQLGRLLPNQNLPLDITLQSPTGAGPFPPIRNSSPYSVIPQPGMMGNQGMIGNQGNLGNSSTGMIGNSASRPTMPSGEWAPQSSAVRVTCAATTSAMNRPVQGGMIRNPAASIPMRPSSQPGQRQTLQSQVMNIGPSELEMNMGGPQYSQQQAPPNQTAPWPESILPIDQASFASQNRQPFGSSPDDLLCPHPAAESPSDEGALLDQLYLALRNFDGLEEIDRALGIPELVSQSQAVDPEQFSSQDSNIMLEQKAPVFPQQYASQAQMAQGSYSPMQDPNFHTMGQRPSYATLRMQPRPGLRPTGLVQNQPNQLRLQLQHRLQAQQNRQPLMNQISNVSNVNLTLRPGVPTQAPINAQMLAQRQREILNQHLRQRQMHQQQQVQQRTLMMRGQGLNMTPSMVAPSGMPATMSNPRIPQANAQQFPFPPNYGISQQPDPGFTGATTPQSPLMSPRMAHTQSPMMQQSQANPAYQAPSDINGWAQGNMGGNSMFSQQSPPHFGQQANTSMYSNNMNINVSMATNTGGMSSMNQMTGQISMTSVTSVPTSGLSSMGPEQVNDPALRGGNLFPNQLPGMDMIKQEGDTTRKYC
LGR2 inh = Drosophila LGR2 receptor signaling inhibition. HEK293 LGR2, CRE-luciferase, bursicon-stimulated, 4 h. inhibition, % at 9.99 µM. 0.35% of 380,000 active. AID 720647;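 active = drop in luminescence signal, shown as inhibition above about 50% in the replicate tests, limit read from the data, passing the limit was not always enough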;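 also: agonist challenge used bursicon conditioned medium at about half maximal strength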
NR5A2 inv ag = suppresses constitutive activity of human LRH-1; HEK293T StAR-luciferase reporter, LRH-1 transfected, 24 h; 0.13% of 360,000 active; O00482; inhibition, % at 3.6 µM; AID 602396;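 active = inhibition above the mean inhibition of all tested compounds plus 3 SD, cut at about 73% in these data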;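 also: 0% = DMSO wells and 100% = reporter-only cells lacking LRH-1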
NCOA1 inh = inhibitors of human steroid receptor coactivator 1 (SRC1); HEK293 GAL4-SRC1 luciferase reporter, luminescence; inhibition, % at 3.6 µM; 0.12% of 360,000 active; AID 588354;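 active = inhibition above the campaign mean plus 3 SD, with each screening campaign given its own cutoff, cut at about 60% in these data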;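 also: 0% = DMSO treated cells and 100% = gossypol at 36 µM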
NCOA3 inh = human NCOA3 inhibition. Q9Y6Q9. HEK293 GAL4-SRC3 luciferase reporter, luminescence. inhibition, % at 3.6 µM. 0.17% of 360,000 active. AID 588352;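 active = inhibition above a per-campaign cutoff, the mean of all compounds plus 3 SD, cut at about 60% in these data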;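 also: 0% = DMSO-treated cells and 100% = gossypol-treated cells at 36 µM; higher means less SRC3-driven luciferase light from the GAL4 reporter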
Active calls of the source: *; i = inactive; . = no result shown; ! = a repeat was not active.

SMILES | SRC2 inh | LGR2 inh | NR5A2 inv ag | NCOA1 inh | NCOA3 inh
CCOC(=O)[C@]12CCCC=C1N(Cc1cccc3ccccc13)C(=O)[C@H](CC(=O)NCc1ccc(OC)c(OC)c1)C2 | 12.8 | 39.8* | 7.1 | . | .
O=C(Nc1ccccn1)c1cc2ccccc2o1 | 31.7 | . | -34.3 | -15.0 | -41.8
CCc1nc(Sc2nnnn2-c2ccccc2)c2c3c(sc2n1)CCCC3 | -0.6 | 55.2* | 18.2 | 10.8 | 0.2
Cc1c(C)c2cccnc2c2ncccc12 | . | . | 86.7* | 42.4 | 54.2
OC1CCC(Nc2ccn3nc(-c4cccc(Cl)c4)cc3n2)CC1 (stereo unspecified) | -0.5 | -87.0 | -103.7 | -67.7 | -62.0
O=C(O)c1cccc(Nc2ccnc(Nc3cccc(C(=O)O)c3)n2)c1 | -9.9 | 89.9* | -11.8 | -28.0 | -48.2
CCN1/C(=C/c2ccc3ccccc3[n+]2CC)C=Cc2ccccc21 | 11.8 | . | 98.1* | 67.6* | 87.1*
O=C(Nc1ccc(Cl)c(Cl)c1)N[C@@H]1CC[C@@H](CCn2cc(C3CC3)nn2)O[C@@H]1CO | . | 1.5 | . | . | .
COc1ccc2c3c(n(C)c2c1)[C@H](CO)N(S(C)(=O)=O)CC31CCN(C(=O)CN(C)C)CC1 | . | -9.1 | . | . | .
COC(=O)c1ccc2nc(Nc3nc4c(F)cc(F)cc4s3)sc2c1 | 53.2* | . | 61.7 | 55.3 | 59.7
O=C(CN1C(=O)c2ccccc2S1(=O)=O)c1ccc2c(c1)OCCCO2 | 92.6* | 92.7* | 93.3* | 92.9* | 92.9*
Cc1ccc(/C=C2\SC(=S)N(CCCC(=O)Nc3ccccn3)C2=O)cc1 | 89.3* | . | 41.9 | 47.9 | 57.4
Cc1ccc(C(=O)C2C(=O)C3CCC2C3)cc1 (stereo unspecified) | -2.8 | 63.4* | -124.3 | -78.4 | -105.6
CN(C)CCNc1cccc2sc3ccc(O)cc3c(=O)c12 | -87.0 | 9.7 | 29.0 | 8.3 | 21.2
COc1ccccc1S(=O)(=O)N[C@@H]1CC[C@H](CC(=O)NCc2cc(F)cc(F)c2)O[C@H]1CO | . | 1.5 | . | . | .
O=C(CN1C(=O)S/C(=C\c2ccccc2)C1=O)Nc1cc([N+](=O)[O-])ccc1O | -0.5 | 15.0 | 13.2 | 7.0 | -3.3
O=C(c1ccco1)N1CCN(C(=O)c2ccco2)C1=S | 12.1 | 83.0* | -7.0 | 10.2 | 22.5
Cc1nc(Nc2nc(-c3ccccc3)cc(=O)[nH]2)nc2ccccc12 | -7.7 | 62.6* | -12.3 | -34.4 | 1.5
O=C1C=C(c2c(O)ccc3ccccc23)c2ccccc2C1=O | -35.0 | 95.0* | 8.9 | -9.9 | 7.8
CCC(=O)Nc1ccc2c(c1)C(=O)N(C)[C@H]1CC[C@H](CC(=O)O)O[C@@H]1CO2 | . | -9.5 | . | . | .
Cc1ccc(/C=C/C(=O)c2c(C)cc(C)[nH]c2=O)cc1 | . | 69.6* | 42.7 | 37.5 | 50.3
COc1cccc(NC(=O)N2CC(=O)N3[C@@H](CO)[C@@H](c4ccc(C#CC5CCCC5)cc4)[C@@H]3C2)c1 | . | -1.0 | . | . | .
COC(=O)[C@]1(C)CCC[C@@]2(C)C3CC[C@]4(OC(C)=O)C[C@@]3(CCC21)CC4=O (stereo partly specified) | 18.0 | -20.2 | 8.5 | -11.6 | 9.0
Cn1c2ccccc2c(=O)c2cc(C#CC3(O)CCCCC3)ccc21 | 6.5 | 82.3* | 8.9 | 17.0 | 19.4
CSC(=Nc1ccccc1)N=C(SCc1ccccc1)N(C)C | -16.1 | 76.0* | 10.7 | -4.5 | 19.9
SMILES | SRC2 inh | LGR2 inh | NR5A2 inv ag | NCOA1 inh | NCOA3 inh
CCC(=O)N1CC2(CCN(Cc3ccc(Cl)cc3)CC2)c2c([nH]c3cc(OC)ccc23)[C@@H]1CO | . | 4.4 | . | . | .
O=S(=O)(c1ccccc1)N1C[C@@H]2N[C@H](C1)C2c1ccc(/C=C/c2ccccc2)cc1 (stereo partly specified) | . | 4.8 | . | . | .
CCCC(=O)Nc1ccc2c(c1)C(=O)N(C)C[C@@H](OC)[C@H](C)CN(C(=O)CC)[C@@H](C)CO2 | . | 9.9 | . | . | .
COC(=O)c1ccc(/C=C2/SC(=S)N(CCCC(=O)Nc3ccc(O)cc3)C2=O)cc1 | 35.5 | -6.8 | -1.5 | -5.7 | 8.6
C[C@H](CO)N1C[C@H](C)[C@@H](CN(C)CC2CCCCC2)Oc2c(NC(=O)CCCCCC(=O)Nc3ccccc3N)cccc2C1=O | . | -34.4 | . | . | .
COc1cccc(S(=O)(=O)N(C)C[C@@H]2Oc3ncc(C#Cc4ccc(C(F)(F)F)cc4)cc3C(=O)N([C@H](C)CO)C[C@@H]2C)c1 | . | 22.6 | . | . | .
O=C(O)c1ccc(N/N=C/c2c[nH]c3ccccc23)cc1 | 18.2 | 59.1* | 3.1 | -9.9 | 1.4
c1ccc(-c2nnc(-c3ccccn3)s2)nc1 | -34.0 | 60.4* | -80.0 | -76.8 | -32.8
C[C@@H]1CN([C@H](C)CO)C(=O)c2cc(N(C)C)ccc2O[C@@H](C)CCCCO[C@H]1CN(C)C(=O)Nc1ccc2c(c1)OCO2 | . | 5.2 | . | . | .
CN1CCN(c2ccc(NC(=O)N3CCc4ccccc43)cc2)CC1 | 37.2 | 59.7* | 34.9 | 57.3 | 53.3
Cc1cccc(-c2noc(-c3ccc4c(c3)OCO4)n2)c1 | -71.3 | 66.3* | -101.5 | -122.2 | -64.5
O=[N+]([O-])c1ccc(O)c2ncccc12 | 24.2 | 100.8* | 9.3 | 23.8 | 28.8
Cc1ccc2c(=O)[nH]c(Nc3nc(C)cc(-c4ccccc4)n3)nc2c1 | 26.7 | -15.3 | -14.8 | -1.6 | 12.1
CCC(=O)N1CC2(C1)[C@H](c1ccccc1)[C@H](CO)N2CC1CCOCC1 | . | -21.4 | . | . | .
O=C(Nc1ccc2c(c1)OCO2)c1ccccn1 | -67.4 | . | -140.0 | -82.1 | -93.7
O=C(NCC[C@@H]1CC[C@@H](NS(=O)(=O)c2ccccc2)[C@H](CO)O1)c1ccc2c(c1)OCO2 | . | -16.1 | . | . | .
CC(C)C(=O)N1CCN(c2ccc(NC(=O)COc3ccccc3[N+](=O)[O-])cc2)CC1 | 24.8 | 63.5* | 2.1 | 23.2 | 49.2
COc1ccccc1-n1c(-c2ccccc2)c[n+]2c1CCc1ccccc1-2 | 6.2 | 34.5 | 66.1 | 50.7 | 74.0*!
O=C(C#Cc1ccccc1)c1ccco1 | -23.5 | 50.0* | 18.8 | 18.1 | 22.0
CCCCN(CCCNC(=O)c1ccc2c(c1)NC(=O)CN2C)c1ccccc1 | 13.3 | 91.0* | -14.9 | 5.1 | -1.7
CC1(C)N=C(N)N=C(N)N1c1ccc(CCCCc2ccccc2)cc1 | 50.6 | 43.0 | 80.1* | 37.7 | 46.3
C/C(=N\Nc1ccc2nncn2n1)c1ccccn1 | 19.2 | -1.4 | 17.2 | 73.3* | 75.6*
Cc1ccc(-c2ccc([C@@H]3[C@H]4CN(C(=O)c5cccnc5)CC(=O)N4[C@H]3CO)cc2)cc1 | . | 0.7 | . | . | .
O=C(N/N=C/c1c(Cl)cccc1Cl)c1n[nH]c2c1CCCC2 | -22.6 | -73.0 | -145.3 | -141.2 | -50.0
O=C1/C(=C\c2ccccc2)CN(C(=O)CCN2CCCCC2)C/C1=C/c1ccccc1 | 40.4 | 104.0* | 74.1* | -8.1 | 1.7
SMILES | SRC2 inh | LGR2 inh | NR5A2 inv ag | NCOA1 inh | NCOA3 inh
OCc1cccc(-c2cnc3c(Nc4cccc(OC(F)(F)C(F)F)c4)nccn23)c1 | -48.9 | 65.5* | -26.4 | -39.1 | -106.4
CC1=CC(C)(C)Nc2ccc(OC(=O)c3cccnc3)cc21 | 38.8 | -0.4 | 22.4 | -4.3 | -8.5
CC(=O)O[C@H]1CC[C@@]2(C)C(CCC3C2CC[C@]2(C)OC(=O)CCC32)C1 (stereo partly specified) | -14.7 | . | -9.2 | -7.6 | 0.0
CC1CN(S(=O)(=O)c2ccc(C(=O)NCCCn3ccnc3)cc2)CC(C)O1 (stereo unspecified) | 47.5 | 4.3 | 67.0 | 62.3* | 54.3
COc1ccc(C(=O)NC2CC3CCCC(C2)N3CC(C)C)cc1 (stereo unspecified) | 95.3* | 8.8 | 9.0 | 2.3 | 4.7
Cc1ccc(/C=C2/SC(=S)N(CCCC(=O)Nc3cc([N+](=O)[O-])ccc3O)C2=O)cc1 | 55.0* | 0.2 | 3.2 | -27.9 | 13.5

Screening data (PubChem BioAssay)
